# B1: unnamed (peptide)
# chain: NNNKMRPHLPPLSSG
# B2: unnamed (peptide)
# chain: LSKRLPLRFPEHTSS
# What was measured:
# Experiment in all cases: SPOT peptide array binding signal intensity (averaged, normalized) (arbitrary units (background-subtracted, floor 0; scale differs between SH3 domains)); higher = stronger binding of the SH3 domain to the peptide
# AgAbp1 = biological target: AgAbp1
# Method: (§1)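 GST-tagged SH3 domains from S. cerevisiae (Sc), A. gossypii (Ag), C. albicans (Ca) and S. pombe (Sp) were incubated at 10 ug/ml overnight at 4 C on cellulose SPOT membranes carrying 292 synthetic 15-mer peptides mined from the S. cerevisiae proteome (cysteines replaced by serines). Binding was detected with anti-GST antibody, HRP secondary and chemiluminescence, quantified with Genespotter, and reported as normalized spot intensities averaged over biological replicates.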
# AgBbc1 = biological target: AgBbc1
# Method: as §1
# AgBem1-D1 = biological target: AgBem1-D1
# Method: as §1
# AgBzz1-D1 = biological target: AgBzz1-D1
# Method: as §1
# AgBzz1-D2 = biological target: AgBzz1-D2
# Method: as §1
# AgCyk3 = biological target: AgCyk3
# Method: as §1
# AgFus1 = biological target: AgFus1
# Method: as §1
# AgHof1 = biological target: AgHof1
# Method: as §1
# AgHse1 = biological target: AgHse1
# Method: as §1
# AgLsb1 = biological target: AgLsb1
# Method: as §1
# AgLsb4 = biological target: AgLsb4
# Method: as §1
# AgMyo5 = biological target: AgMyo5
# Method: as §1
# AgNbp2 = biological target: AgNbp2
# Method: as §1
# AgRvs167 = biological target: AgRvs167
# Method: as §1
# AgSho1 = biological target: AgSho1
# Method: as §1
# AgSla1-D1-D2 = biological target: AgSla1-D1-D2
# Method: as §1
# AgSla1-D3 = biological target: AgSla1-D3
# Method: as §1
# CaAbp1-D1 = biological target: CaAbp1-D1
# Method: as §1
# CaAbp1-D2 = biological target: CaAbp1-D2
# Method: as §1
# CaBbc1 = biological target: CaBbc1
# Method: as §1
# CaBem1-D1 = biological target: CaBem1-D1
# Method: as §1
# CaBzz1-D1 = biological target: CaBzz1-D1
# Method: as §1
# CaBzz1-D2 = biological target: CaBzz1-D2
# Method: as §1
# CaCyk3 = biological target: CaCyk3
# Method: as §1
# CaFus1 = biological target: CaFus1
# Method: as §1
# CaHof1 = biological target: CaHof1
# Method: as §1
# CaHse1 = biological target: CaHse1
# Method: as §1
# CaLsb1 = biological target: CaLsb1
# Method: as §1
# CaLsb4 = biological target: CaLsb4
# Method: as §1
# CaMyo5 = biological target: CaMyo5
# Method: as §1
# CaNbp2 = biological target: CaNbp2
# Method: as §1
# CaRvs167 = biological target: CaRvs167
# Method: as §1
# CaRvs167-3 = biological target: CaRvs167-3
# Method: as §1
# CaSho1 = biological target: CaSho1
# Method: as §1
# CaSla1-D1-D2 = biological target: CaSla1-D1-D2
# Method: as §1
# CaSla1-D3 = biological target: CaSla1-D3
# Method: as §1
# ScAbp1 = biological target: ScAbp1
# Method: as §1
# ScBbc1 = biological target: ScBbc1
# Method: as §1
# ScBem1-D1 = biological target: ScBem1-D1
# Method: as §1
# ScBzz1-D1 = biological target: ScBzz1-D1
# Method: as §1
# ScBzz1-D2 = biological target: ScBzz1-D2
# Method: as §1
# ScCyk3 = biological target: ScCyk3
# Method: as §1
# ScFus1 = biological target: ScFus1
# Method: as §1
# ScHof1 = biological target: ScHof1
# Method: as §1
# ScHse1 = biological target: ScHse1
# Method: as §1
# ScLsb1 = biological target: ScLsb1
# Method: as §1
# ScLsb2 = biological target: ScLsb2
# Method: as §1
# ScLsb3 = biological target: ScLsb3
# Method: as §1
# ScLsb4 = biological target: ScLsb4
# Method: as §1
# ScMyo3 = biological target: ScMyo3
# Method: as §1
# ScMyo5 = biological target: ScMyo5
# Method: as §1
# ScNbp2 = biological target: ScNbp2
# Method: as §1
# ScPex13 = biological target: ScPex13
# Method: as §1
# ScRvs167 = biological target: ScRvs167
# Method: as §1
# ScSho1 = biological target: ScSho1
# Method: as §1
# ScSla1-D1-D2 = biological target: ScSla1-D1-D2
# Method: as §1
# ScSla1-D3 = biological target: ScSla1-D3
# Method: as §1
# SpAbp1-D1 = biological target: SpAbp1-D1
# Method: as §1
# SpBbc1 = biological target: SpBbc1
# Method: as §1
# SpBzz1-D1 = biological target: SpBzz1-D1
# Method: as §1
# SpBzz1-D2 = biological target: SpBzz1-D2
# Method: as §1
# SpCyk3 = biological target: SpCyk3
# Method: as §1
# SpHof1 = biological target: SpHof1
# Method: as §1
# SpHof1-2 = biological target: SpHof1-2
# Method: as §1
# SpHof1-3 = biological target: SpHof1-3
# Method: as §1
# SpHse1 = biological target: SpHse1
# Method: as §1
# SpLsb1 = biological target: SpLsb1
# Method: as §1
# SpLsb4 = biological target: SpLsb4
# Method: as §1
# SpMyo1 = biological target: SpMyo1
# Method: as §1
# SpNbp2 = biological target: SpNbp2
# Method: as §1
# SpPex13 = biological target: SpPex13
# Method: as §1
# SpRvs167 = biological target: SpRvs167
# Method: as §1
# SpSla1-D1-D2 = biological target: SpSla1-D1-D2
# Method: as §1
# SpSla1-D3 = biological target: SpSla1-D3
# Method: as §1
binder,measurement,setting,value
B1,SPOT peptide array binding signal intensity,AgAbp1,47.5
same,SPOT peptide array binding signal intensity,AgBbc1,1.5
same,SPOT peptide array binding signal intensity,AgBem1-D1,288
same,SPOT peptide array binding signal intensity,AgBzz1-D1,12
same,SPOT peptide array binding signal intensity,AgBzz1-D2,9
same,SPOT peptide array binding signal intensity,AgCyk3,≤ 0
same,SPOT peptide array binding signal intensity,AgFus1,386
same,SPOT peptide array binding signal intensity,AgHof1,291
same,SPOT peptide array binding signal intensity,AgHse1,932
same,SPOT peptide array binding signal intensity,AgLsb1,1.25
same,SPOT peptide array binding signal intensity,AgLsb4,34.5
same,SPOT peptide array binding signal intensity,AgMyo5,≤ 0
same,SPOT peptide array binding signal intensity,AgNbp2,513
same,SPOT peptide array binding signal intensity,AgRvs167,3.5
same,SPOT peptide array binding signal intensity,AgSho1,559
same,SPOT peptide array binding signal intensity,AgSla1-D1-D2,≤ 0
same,SPOT peptide array binding signal intensity,AgSla1-D3,0.5
same,SPOT peptide array binding signal intensity,CaAbp1-D1,613
same,SPOT peptide array binding signal intensity,CaAbp1-D2,330
same,SPOT peptide array binding signal intensity,CaBbc1,55.9
same,SPOT peptide array binding signal intensity,CaBem1-D1,264
same,SPOT peptide array binding signal intensity,CaBzz1-D1,85.8
same,SPOT peptide array binding signal intensity,CaBzz1-D2,49.8
same,SPOT peptide array binding signal intensity,CaCyk3,4
same,SPOT peptide array binding signal intensity,CaFus1,1790
same,SPOT peptide array binding signal intensity,CaHof1,≤ 0
same,SPOT peptide array binding signal intensity,CaHse1,487
same,SPOT peptide array binding signal intensity,CaLsb1,3.75
same,SPOT peptide array binding signal intensity,CaLsb4,728
same,SPOT peptide array binding signal intensity,CaMyo5,36.2
same,SPOT peptide array binding signal intensity,CaNbp2,1410
same,SPOT peptide array binding signal intensity,CaRvs167,53.7
same,SPOT peptide array binding signal intensity,CaRvs167-3,4
same,SPOT peptide array binding signal intensity,CaSho1,1520
same,SPOT peptide array binding signal intensity,CaSla1-D1-D2,396
same,SPOT peptide array binding signal intensity,CaSla1-D3,109
same,SPOT peptide array binding signal intensity,ScAbp1,256
same,SPOT peptide array binding signal intensity,ScBbc1,≤ 0
same,SPOT peptide array binding signal intensity,ScBem1-D1,≤ 0
same,SPOT peptide array binding signal intensity,ScBzz1-D1,≤ 0
same,SPOT peptide array binding signal intensity,ScBzz1-D2,≤ 0
same,SPOT peptide array binding signal intensity,ScCyk3,2.25
same,SPOT peptide array binding signal intensity,ScFus1,424
same,SPOT peptide array binding signal intensity,ScHof1,267
same,SPOT peptide array binding signal intensity,ScHse1,1820
same,SPOT peptide array binding signal intensity,ScLsb1,27.2
same,SPOT peptide array binding signal intensity,ScLsb2,0.5
same,SPOT peptide array binding signal intensity,ScLsb3,357
same,SPOT peptide array binding signal intensity,ScLsb4,163
same,SPOT peptide array binding signal intensity,ScMyo3,10.5
same,SPOT peptide array binding signal intensity,ScMyo5,2
same,SPOT peptide array binding signal intensity,ScNbp2,710
same,SPOT peptide array binding signal intensity,ScPex13,116
same,SPOT peptide array binding signal intensity,ScRvs167,55.6
same,SPOT peptide array binding signal intensity,ScSho1,1410
same,SPOT peptide array binding signal intensity,ScSla1-D1-D2,156
same,SPOT peptide array binding signal intensity,ScSla1-D3,224
same,SPOT peptide array binding signal intensity,SpAbp1-D1,323
same,SPOT peptide array binding signal intensity,SpBbc1,1
same,SPOT peptide array binding signal intensity,SpBzz1-D1,354
same,SPOT peptide array binding signal intensity,SpBzz1-D2,6.38
same,SPOT peptide array binding signal intensity,SpCyk3,1.75
same,SPOT peptide array binding signal intensity,SpHof1,9.5
same,SPOT peptide array binding signal intensity,SpHof1-2,78.8
same,SPOT peptide array binding signal intensity,SpHof1-3,552
same,SPOT peptide array binding signal intensity,SpHse1,1170
same,SPOT peptide array binding signal intensity,SpLsb1,3.38
same,SPOT peptide array binding signal intensity,SpLsb4,904
same,SPOT peptide array binding signal intensity,SpMyo1,28.1
same,SPOT peptide array binding signal intensity,SpNbp2,460
same,SPOT peptide array binding signal intensity,SpPex13,92.5
same,SPOT peptide array binding signal intensity,SpRvs167,119
same,SPOT peptide array binding signal intensity,SpSla1-D1-D2,≤ 0
same,SPOT peptide array binding signal intensity,SpSla1-D3,64.5
B2,SPOT peptide array binding signal intensity,SpBzz1-D2,≤ 0
same,SPOT peptide array binding signal intensity,SpCyk3,≤ 0
same,SPOT peptide array binding signal intensity,SpHof1,86
same,SPOT peptide array binding signal intensity,SpHof1-2,36.2
same,SPOT peptide array binding signal intensity,SpHof1-3,538
same,SPOT peptide array binding signal intensity,SpHse1,403
same,SPOT peptide array binding signal intensity,SpLsb1,4.75
same,SPOT peptide array binding signal intensity,SpLsb4,1200
same,SPOT peptide array binding signal intensity,SpMyo1,3.75
same,SPOT peptide array binding signal intensity,SpNbp2,32
same,SPOT peptide array binding signal intensity,SpPex13,2
same,SPOT peptide array binding signal intensity,SpRvs167,143
same,SPOT peptide array binding signal intensity,SpSla1-D1-D2,≤ 0
same,SPOT peptide array binding signal intensity,SpSla1-D3,≤ 0
